Consider 22 molecules from PMC12136788.

In all, about 24,000 sequences were measured (“enrichment r”: median about 0.99, highest 2% from about 3.7 on). These entries were drawn from the full list.

Sequences and labels used below:
T1: UNK ZnF1-3 (human, UniProt Q9C0B0 31-174)
T1 sequence: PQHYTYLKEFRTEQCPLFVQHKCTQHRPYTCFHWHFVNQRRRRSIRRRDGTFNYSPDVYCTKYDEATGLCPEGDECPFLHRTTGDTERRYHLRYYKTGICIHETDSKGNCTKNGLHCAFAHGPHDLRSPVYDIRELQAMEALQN

B1: 12329608_12331292_3055_3pUTR_ENSMUSG00000032625_ENSMUST00000046121|mouse|control|control (ssRNA)
RNA: GGGAGUUCUACAGUCCGACGAUCGAGGGUACAAAUGAGAGUUUUUACAUUUUUCCUUCUUUUUACUUUUCCCAACAAUAGCACGCUUUCUGGUCCUAACUGCACCGCAGUCUCCGUUGCAUGAAGAAAACUUGGACCAGCUGGCAACAGAGGAUUGAGCAUCA
B2: chr7:28421298:28421299:+_ENSMUSG00000004056_ENSMUST00000051356|mus_hu|FALSE|FALSE (ssRNA)
RNA: GGGAGUUCUACAGUCCGACGAUCCAUCAUCUCGUACAUGACCACACCCAGCCCCCACCAGUCCACGGCCCGGCCAUAGUCAUUGUCCUCCAGCACCUCAGGCGCCAGGUACUCCGGGGUCCCACAGAAGGUUUUCAUGGUGGCCAACAGAGGAUUGAGCAUCA
B3: chr7:151048522:151048523:+_ENSG00000013374_ENST00000566856|hu_mus|hu_hu_hu_mus_True|48_108 (ssRNA)
RNA: GGGAGUUCUACAGUCCGACGAUCCUGCUUCUUAUUUAUUACGAUCUUGAUGUAAUUUUCUUGAAAUCCGAAAGUUUCAGCUAUUUGGGACCUCAGUUCUCUACCAGUGACAUGCAAGCGGGUCUCCAACAAGCUUUUCUUAUCCAACAGAGGAUUGAGCAUCA
B4: chr7:52357369:52357370:-_ENSMUSG00000003420_ENSMUST00000003512|mus_hu|FALSE|FALSE (ssRNA)
RNA: GGGAGUUCUACAGUCCGACGAUCGUGCUCCCGCAGGCGGUGCGGGCAGGAGAAUAGCAGGAAGGUGAGCUCCUUGUUGGCCGCCUUGUCCUGCUGCUGCCACCGCUGACUGAUAGCCAGGGCCUCGGGCCAGUCCCCACCCCACAACAGAGGAUUGAGCAUCA
B5: chr5:132440482:132440483:+_ENSG00000170606_ENST00000304858|hu_hu|FALSE|FALSE (ssRNA)
RNA: GGGAGUUCUACAGUCCGACGAUCUUAAAGCAUAAUUAGAGCUCCUGCCAUGUAAGUCAUAAUGAAAAGUCUGCUGGAUAGCUAGAGCUGUAGCUAUAGCUCAACUUUCCAAAACAAACUUAUUCUUGUAGACACAUGGUUAAACAACAGAGGAUUGAGCAUCA
B6: chr8:101271117:101271118:-_ENSG00000034677_ENST00000519449|hu_mus|motif|central (ssRNA)
RNA: GGGAGUUCUACAGUCCGACGAUCGCAAUCACUGGAGCCGUGACUACAGGACGUUCUCAUGCUUUCUAAGUCUGAGCAGCGGAAUUCAGAAAAAUGACUGGAGUGGGAAUCUGCUACAGACGGCAUGCUGUCACUGAGGGAUGGCAACAGAGGAUUGAGCAUCA
B7: 46683936_46684056_841_CDS_ENSMUSG00000033319_ENSMUST00000036226|mouse|control|control (ssRNA)
RNA: GGGAGUUCUACAGUCCGACGAUCUCGAAGAGGAGUUGAGUUGGUUAAAGUCGUGUUGUUGACAGAUGCUCCGUGAUUUAACAAAGACUGGACAACCUUCAGAUGUCCUGCUGCAGAAGCGGCCCAUAAAGGGGGGGCCCCCUCCAACAGAGGAUUGAGCAUCA
B8: chr22:36164377:36164378:-_ENSG00000100320_ENST00000405409|hu_mus|FALSE|FALSE (ssRNA)
RNA: GGGAGUUCUACAGUCCGACGAUCACGGCCCUCUACCACGGUGCCGUGCAAUUUCUCCCUGGCCCUGUCUGCAUCAGCACUAUUCUCGAAAGUUACGAACCCGAAUCCCUUGGAGCCGCGCUCAUUAAAGAUUAUUUCCACAUCCAACAGAGGAUUGAGCAUCA
B9: chr17:3572670:3572671:+_ENSG00000127774_ENST00000248378|hu_hu|FALSE|FALSE (ssRNA)
RNA: GGGAGUUCUACAGUCCGACGAUCGUAGGUGAAGAGGCCCCCGAUGAGGCCUCCUGUAAAGAGAGGUCUCCGUGAUUUGAAAUAUUUGUUCCACCUCCUUCCCGCCUUGAGAAUGAGGAGCAGGGAGAGCAGGACGGAGGCGAGCAACAGAGGAUUGAGCAUCA
B10: chr2:47387770:47387771:-_ENSG00000143933_ENST00000272298|hu_mus|hu_hu_hu_mus_True|1_38 (ssRNA)
RNA: GGGAGUUCUACAGUCCGACGAUCAAGGUUUAAGGACAAUGACAGUAAGAUAAGGGAAGAAAACAUGGAGGAAUGAAGUCCUAAUUACUAUACAUGCAUAUUUUUUUACAGUAGGGGGGGGGAACCUUUUACAGAUAUUACAAACAACAGAGGAUUGAGCAUCA
B11: chr9:35286173:35286174:+_ENSMUSG00000038119_ENSMUST00000042842|mus_mus|FALSE|FALSE (ssRNA)
RNA: GGGAGUUCUACAGUCCGACGAUCAGUAUUAUUGUUACUUGAUGGAACAUACGUCCAUUUCAGCAUGAUCUGAGUGUCGCUAACAGCCUCUGUGUAUGCGAUGUGAGGUCCAGUUAUUGGGCGAUUGGAAAAACGAUUUGGGAACAACAGAGGAUUGAGCAUCA
B12: chrX:98862621:98862622:+_ENSMUSG00000034160_ENSMUST00000044475|mus_hu|mus_mus_mus_hu_False|58_88 (ssRNA)
RNA: GGGAGUUCUACAGUCCGACGAUCCUGCAUCUCCUUUAGAGUGUUUCCCAUAUUGGAGUAGGCAUCAGCAAAGGUAGGACUAAUUCGAAUAGCCUCCUUAUAAUGCAUCAGAGCUUCCUGCAGUUUUCCCUGCUGCUGCAGUACCAACAGAGGAUUGAGCAUCA
B13: chr2:32089778:32089779:+_ENSMUSG00000039262_ENSMUST00000036691|mus_hu|FALSE|FALSE (ssRNA)
RNA: GGGAGUUCUACAGUCCGACGAUCUAAACAAGCUGCACAUUACACCUCUAGCCAUCGUCUGCCCUUUCAAAUAUCUGGUCUACAUGGAAAGACAAAGAGGAAAGGCCAAAACAUAAACAAAAGGAAACAAAAACAAAACACAACCAACAGAGGAUUGAGCAUCA
B14: chr5:28742860:28742861:+_ENSMUSG00000048271_ENSMUST00000114884|mus_mus|FALSE|FALSE (ssRNA)
RNA: GGGAGUUCUACAGUCCGACGAUCAGAAUCUCUUGAAAAAGAAAAGGUGAGAUUUCCUCCUCAAGAAGAGUAUCAAUAUAAUAAGGAUUUAACAAAUGUGGCCAAGCCAAGGGCAGCAUAAGGUUAUGUUCAGGUAAGCAGCUGCAACAGAGGAUUGAGCAUCA
B15: chr3:49066234:49066235:-_ENSG00000178035_ENST00000326739|hu_hu|FALSE|FALSE (ssRNA)
RNA: GGGAGUUCUACAGUCCGACGAUCAGAAGUCAGGUCCACCUGGUCUGCAGUGAAGUCGAUGUACCCAGGGAGAAUGAGAAAGUCAUUGUAGGUGAGGCCGUCUCCGCAGUUGAAGAGCUGCUGUGCUGUGAGUCCGUCGUCUGGCAACAGAGGAUUGAGCAUCA
B16: chr8:87366250:87366251:-_ENSMUSG00000003814_ENSMUST00000003912|mus_mus|FALSE|FALSE (ssRNA)
RNA: GGGAGUUCUACAGUCCGACGAUCGAGCAGAUGAAAUCUCAAGCCUAGGGCUUCUCCUCUACACCCCUGUUCCUAGAGUUGGAGGGUAGUGACCAAAAGAUGGAGAAAGGGAGGGACAGAAGGAAAAGAUGUUGAUUCAAAAAUCAACAGAGGAUUGAGCAUCA
B17: chr7:75932113:75932114:+_ENSG00000106211_ENST00000248553|hu_hu|hu_hu_hu_mus_False|28_98 (ssRNA)
RNA: GGGAGUUCUACAGUCCGACGAUCCUGCGACCACUCAUCCGGCAGCCGGGGCACCCCGAAAGCUUGAUCGAAGAGGCGGCUGUGUGCAGGGUACCAGUCCCGGAAUGCCCAGCUGGGCGGGCUCCGCAGCAGCGAGAAGGGCACCAACAGAGGAUUGAGCAUCA
B18: chr4:88367131:88367132:-_ENSMUSG00000070923_ENSMUST00000094993|mus_hu|motif|central (ssRNA)
RNA: GGGAGUUCUACAGUCCGACGAUCUUGGUAAUUGCUAGCUUCCAAAAGCAAAUUCACGCAGGUAUUGUCUGUUCUCAUGAAAUCGGCUGUCUGCACGUAAUUGAUGAGAUCCUGUGGUGUCAUCAGUGGAAAUCGAAUAUUCUUCAACAGAGGAUUGAGCAUCA
B19: chr8:104447970:104447971:+_ENSG00000164934_ENST00000297579|hu_hu|hu_hu_hu_mus_False|48_108 (ssRNA)
RNA: GGGAGUUCUACAGUCCGACGAUCAUAUACCUCCCUGCUUCGGCUCUUGUCCACAGGAAAGAUUCUAAUAGACUUAUCAAAGCUGGCAGACACAAACUCCUUCCCAGUGGGAGAGUAGUCCACAUCAAGUACUGCAGACACGUGCAACAGAGGAUUGAGCAUCA
B20: 31532532_31534450_220_CDS_ENSG00000082213_ENST00000325366|human|control|control (ssRNA)
RNA: GGGAGUUCUACAGUCCGACGAUCGAAAUGUAAAAAACUUACAUUACUGGCAGGAAGAUGCUUUGAGCCUAUGGCCCGGUAUAUAAAGGGUAGAACCUCCUGAUGAUCCUCCACCACCCACACUGGGAGCUUGGGGUAACGCCGCAACAGAGGAUUGAGCAUCA
B21: chr6:117881578:117881579:-_ENSG00000047932_ENST00000052569|hu_hu|motif|central (ssRNA)
RNA: GGGAGUUCUACAGUCCGACGAUCUUUAAUGUAGAAGAUGCCAUCUUUAUUUACAGGCUAAUAAAAAAAUAUUAAACUCAACGGGAUAUAAUACAUUAUCAUAAAUGCAAUAGAUUUGAGGCCAACCAUAAGUGUAAGACUGGACAACAGAGGAUUGAGCAUCA
B22: chr3:144353948:144353949:-_ENSMUSG00000037062_ENSMUST00000163279|mus_hu|FALSE|FALSE (ssRNA)
RNA: GGGAGUUCUACAGUCCGACGAUCACCAAACAACUCUGAAAAUAACCCAUCAAAACAUAAUAUUAAAAUCAUUUGAUUUCUGUUGGAAAACCAGGUAAACAUAGUUUAAAUGCGUUUUUGUCUAUGAAAGCAUUCAGAAAAUUCCAACAGAGGAUUGAGCAUCA

This assay has as its target T1, UNK ZnF1-3. In words: nsRBNS (natural sequence RNA bind-n-seq); RBNS binding buffer (assumed for nsRBNS): 25 mM Tris pH 7.5, 150 mM KCl, 3 mM MgCl2, 0.01% Triton X-100, 500 ug/ml BSA, 20 U/ml SUPERase-In, 4 C; UNK is unkempt and MSI1 is Musashi-1; names of the RNAs are library labels; protein concentration not given here; high values mean tight binding.
The molecule B1 yielded a binding signal of 0.4 enrichment R. In the case of B2, the binding signal came out at 1.8 enrichment R. The value for B3 was 0.712 enrichment R; that for B4 was 0.754 enrichment R; that for B5 was 0.424 enrichment R. B6 showed a binding signal of 1.45 enrichment R. In the case of B7, the binding signal came out at 1.3 enrichment R. B8 came in with a binding signal of 1.19 enrichment R. To B9 belongs 1.1 enrichment R; to B10, 2.41 enrichment R. With B11, the binding signal was 0.899 enrichment R.

B12: the binding signal was found to be 0.89 enrichment R. For the molecule B13, the binding signal is 2.59 enrichment R. The molecule B14 came in with a binding signal of 1.72 enrichment R. On to B15, for which the binding signal turned out to be 1.62 enrichment R. The molecule B16 returned a binding signal of 1.61 enrichment R. The molecule B17 yielded a binding signal of 0.901 enrichment R. In the case of B18, the binding signal is 0.896 enrichment R. To B19 belongs 1 enrichment R.

B20: the binding signal was 0.807 enrichment R. B21 yielded a binding signal of 1.5 enrichment R.

In turn, B22 showed a binding signal of 0.744 enrichment R.
